# From PubChem BioAssay (Tox21)
# Results filed as inconclusive are left out. Where a call stands in place of a potency, no number is given. Activity calls are given as the source filed them. The call rests on the fitted dose curve.
# Target: D(2) dopamine receptor (Homo sapiens) (UniProt P14416)
# Assay: Dopamine D2 receptor (DRD2) small molecule agonists, cell-based qHTS assay (AID 1963594); further: nearly all actives have a fitted effect of over 35% in size
# Conditions: HEK293-DRD2 cAMP HTRF, agonist mode, 30 min; series mostly up to 92.4 µM
# Description: National Center for Advancing Translational Sciences [NCATS]
# Division of Preclinical Innovation [DPI]
# U.S. Environmental Protection Agency [EPA]
# National Institutes of Environmental Health Sciences [NIEHS]
# National Toxicology Program [NTP]
# U.S. Food and Drug Administration [FDA]
# DRD2 is the D2 subtype of the dopamine receptor, which is coupled to Gi subtype of G protein-coupled receptor. This G protein-coupled receptor inhibits adenylyl cyclase activity. The DRD2-HEK293 cell line stably expressing D2 dopamine receptor can be used for screening agonists and antagonists of interactions between D2 and its ligands. The Hek293-DRD2 cAMP assay is based on HTRF technology. It measures changes of cAMP accumulation in response to Gi coupled GPCR activation or inhibition.
# Tox21 Assay Protocol Summary:
# DRD2-Hek293 cells were dispensed at 600 cells/3uL/well in 1536-well white plates using a Multidrop Dispenser. After the assay plates were incubated at a 37 C/5% CO2 incubator for 24 h, 1 uL of Ro20-1724 at final concentration of 0.1 mM was transferred to the assay plate by a Flying Reagent Dispenser. Following Ro20-1724 addition, 23 nL of compound dissolved in DMSO, positive controls or DMSO only was added to the assay plates via Wako pintool station. The assay plates were incubated at room temperature for 10 min. Next, 1 uL of NKH477 at 200nM was added into the plates. After the assay plates were incubated at room temperature for an additional 30 min, 2.5 ul/well of cAMP-d2 and 2.5 ul/well of anti-cAMP-cryptate were added respectively into the assay plates using a Flying Reagent Dispenser. The plates were incubated at room temperature for 1 h. The fluorescence intensity in the plates was measured at 340 nm excitation and 665 & 620 nm emission by an Envision plate reader.
# Sequence of D(2) dopamine receptor (Homo sapiens) (P14416 whole entry, looked up): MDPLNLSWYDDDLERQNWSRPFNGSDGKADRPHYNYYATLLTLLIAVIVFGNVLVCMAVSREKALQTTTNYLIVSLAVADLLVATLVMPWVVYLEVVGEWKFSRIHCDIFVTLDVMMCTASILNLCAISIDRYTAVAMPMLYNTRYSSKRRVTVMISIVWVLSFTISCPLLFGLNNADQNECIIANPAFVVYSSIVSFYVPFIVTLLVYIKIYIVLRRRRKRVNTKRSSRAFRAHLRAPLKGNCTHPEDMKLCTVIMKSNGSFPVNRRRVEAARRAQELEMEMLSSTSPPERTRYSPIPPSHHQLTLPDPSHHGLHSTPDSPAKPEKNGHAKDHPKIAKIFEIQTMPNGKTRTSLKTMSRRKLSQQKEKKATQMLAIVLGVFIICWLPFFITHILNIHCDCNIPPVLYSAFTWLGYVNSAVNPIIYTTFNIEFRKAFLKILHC
row,SMILES,Potency
1,CCCCN(CC)c1c([N+](=O)[O-])cc(C(F)(F)F)cc1[N+](=O)[O-],inactive
2,Brc1ccc(Br)cc1,inactive
3,COC(=O)C(Br)CBr (stereo not given),inactive
4,C=CCOC(N)=O,inactive
5,ClC(Cl)=C(c1ccc(Cl)cc1)c1ccc(Cl)cc1,inactive
6,CCN(CC)C(=O)C(C)Oc1cccc2ccccc12 (stereo not given),inactive
7,O=S1OCC2C(CO1)C1(Cl)C(Cl)=C(Cl)C2(Cl)C1(Cl)Cl (stereo not given),inactive
8,CCOP(=S)(OCC)SCSc1cc(Cl)ccc1Cl,inactive
9,CCCCCCCCn1cc[n+](C)c1,inactive
10,CC(Cl)Cl,inactive
11,CCCCCCCCCCBr,inactive
12,OC(Cc1ccccc1Cl)(Cn1cncn1)C1(Cl)CC1 (stereo not given),inactive
13,O=Cc1cccc(Oc2ccccc2)c1,inactive
14,CCC(C)(CC)c1cc(NC(=O)c2c(OC)cccc2OC)on1,inactive
15,CC(=[OH+])/C=C(/C)[O-].CC(=[OH+])/C=C(\C)[O-].CC(=[OH+])/C=C(\C)[O-].[Fe],inactive
16,CCC[N+](=O)[O-],inactive
17,CNC(=O)O/N=C/C(C)(C)S(C)(=O)=O,inactive
18,OCC(Cl)CCl (stereo not given),inactive
19,C[C@]12CCC(=O)C(O)=C1CC[C@@H]1[C@@H]2CC[C@]2(C)C(=O)CC[C@@H]12,inactive
20,C/C=C/c1ccc2c(c1)OCO2,inactive

row,SMILES,Potency
1,COc1cccc(C=O)c1,inactive
2,COc1ccc2c3c1O[C@H]1[C@@H](O)C=C[C@H]4[C@@H](C2)N(C)CC[C@@]341,inactive
3,N#CCCCCC#N,inactive
4,O=C(O)c1cc(Oc2ccc(C(F)(F)F)cc2Cl)ccc1[N+](=O)[O-],inactive
5,CC(C)(C)OOC(C)(C)C,inactive
6,CCCCC(C#N)(Cn1cncn1)c1ccc(Cl)cc1 (stereo not given),inactive
7,CCOC(=O)c1ccccc1N,inactive
8,O=[N+]([O-])c1ccc([As](=O)(O)O)cc1,inactive
9,CN(C)NC(=O)CCC(=O)O,inactive
10,CC(C)c1ccc(CO)cc1,inactive
11,CCCCC(CC)COC(=O)Cl (stereo not given),inactive
12,Clc1ccccc1Cl,inactive
13,CCCC(C)(COC(N)=O)COC(=O)NC(C)C (stereo not given),inactive
14,c1ccc(N=NNc2ccccc2)cc1,inactive
15,CCCCCCCCCCCCBr,inactive
16,O=c1n(Cl)c(=O)n(Cl)c(=O)n1Cl,inactive
17,CCOP(=S)(OCC)Oc1cnc2ccccc2n1,inactive
18,CCNc1nc(NC(C)(C)C)nc(SC)n1,inactive
19,CC(=O)[C@H]1CC[C@H]2[C@@H]3CC[C@H]4C[C@](C)(O)CC[C@]4(C)[C@H]3CC[C@]12C,inactive
20,CC(C)(C#N)N=NC(C)(C)C#N,inactive
